Assay outcomes: PubChem BioAssay, National Center for Advancing Translational Sciences (NCATS)
SMN2 splice up = SMN2 splice variant enhancement; HEK293 SMN2-luciferase splicing reporter, luminescence, 30-36 h; Potency, µM (series often up to 46.1 µM), inactives show top-dose activity change, positive = activation, actives largely listed as activators; 210,000 tested, 2.8% active; also: % of control where 0% means no effect; nearly all actives have a fitted effect of over 55% in size
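HEK293 cells carry an SMN2 […]–luciferase reporter in which exon 7 inclusion puts luciferase in frame. Cells were plated 10-12 h before compound addition, then incubated 30-36 h at 37C. ONE-Glo luminescence was read; sodium butyrate at 4.5 mM final served as control.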
NPC1 promoter act = NPC1 promoter activation; Huh7 NPC1 promoter luciferase reporter, 24 h; Potency, µM (series often up to 9.22 µM), for the others: at the top dose activation, actives largely listed as activators; 320,000 tested, 2.4% active; also: % of control where 0% means no effect; nearly all actives have a fitted effect of over 60% in size
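Stable NPC1-promoter luciferase Huh7 line; cpd (DMSO) 24 h, 37 °C, 5% CO2; Amplite luciferase reagent 10 min RT; luminescence readout. qHTS format.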
FLuc counter = inhibits or activates purified firefly luciferase, miR-21 counter-screen; AID 588342; Potency, µM (titrated, usually from 57.5 µM), without a hit: at the highest dose activity change, negative = inhibition, actives largely listed as inhibitors; P08659; 360,000 tested, 6.9% active; purified FLuc, Km substrates, luminescence inhibition;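 also: plate controls were vehicle for no effect and reference inhibitor for full effect; nearly all actives have a fitted effect of over 55% in size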
Target sequence (P08659 whole entry, looked up): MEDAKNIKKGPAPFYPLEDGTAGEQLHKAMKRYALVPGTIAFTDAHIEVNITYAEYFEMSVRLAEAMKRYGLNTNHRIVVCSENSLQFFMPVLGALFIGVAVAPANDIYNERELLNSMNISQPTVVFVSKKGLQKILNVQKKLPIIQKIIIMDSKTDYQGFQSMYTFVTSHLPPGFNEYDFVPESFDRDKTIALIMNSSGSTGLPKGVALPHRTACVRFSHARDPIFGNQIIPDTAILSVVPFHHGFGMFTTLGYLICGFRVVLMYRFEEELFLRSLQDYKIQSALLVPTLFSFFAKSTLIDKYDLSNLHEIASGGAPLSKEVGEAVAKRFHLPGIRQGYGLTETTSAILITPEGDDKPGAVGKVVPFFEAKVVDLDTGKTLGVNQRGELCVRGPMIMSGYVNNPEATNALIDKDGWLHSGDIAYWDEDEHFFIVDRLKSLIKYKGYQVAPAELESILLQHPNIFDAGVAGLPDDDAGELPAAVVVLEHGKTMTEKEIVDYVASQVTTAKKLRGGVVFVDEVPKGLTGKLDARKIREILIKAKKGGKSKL
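Biochemical qHTS of compounds, final roughly 60 µM downward over six points, against 10 nM purified firefly luciferase using Km concentrations of substrates (10 uM D-luciferin, 10 uM ATP) in Tris acetate pH 7.5 buffer; luminescence output.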
Luc counter = blocks Kinase-Glo luciferase, a counter-screen artifact; Potency, µM (series often up to 38.3 µM), inactives show at the highest dose activity change, negative = inhibition, hits mostly inhibitors; 200,000 tested, 0.28% active; Q27757; Kinase-Glo luciferase, ATP luminescence, 8 min; also: % is scaled to controls: 0 for no effect and ±100 for the full control effect; nearly all actives have a fitted effect of over 60% in size
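Substrate mix (final 50 mM imidazole pH 7.2, 50 mM KCl, 7 mM MgCl2, 10 uM ATP, 0.01% Tween 20, 0.05% BSA) plus pin-tool compound, then Kinase-Glo detection mix; 8 min ambient, luminescence read.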
Rab9 promoter act = Rab9 promoter activation. Huh7 Rab9 promoter-luciferase reporter, luminescence, 24 h. Potency, µM (series often up to 9.22 µM), for the others: at the top dose activation, negative = inhibition, most hits filed as activators. 320,000 tested, 2.8% active; also: % of control where 0% means no effect; nearly all actives have a fitted effect of over 60% in size
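Cell-based reporter: Huh7 stable for Rab9 promoter-driven luciferase, plated in reduced-serum medium with 10% FBS at 1500 cells/well, compound-treated 24 h at 37 °C, luminescence read after 10 min reagent.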
ELG1 genotoxic = induces genotoxicity in HEK293T cells with luciferase-tagged ELG1; HEK293T ELG1-luciferase reporter, luminescence, 16 h; Potency, µM (doses to about 46 µM), for inactives: at the top dose activity change, positive = activation, actives largely listed as activators; 330,000 tested, 1.3% active; also: % of control where 0% means no effect; nearly all actives have a fitted effect of over 60% in size
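Genotoxicity was scored as increased ELG1-luciferase reporter signal, measured by ONE-Glo luminescence (30 min, room temperature). Compound or vehicle exposure of the HEK293T reporter cells lasted 16 hr at 37°C.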
* marks the source's active call; other numbers are inactive results; ? = inconclusive; / = no result shown; [ ] = remark or other dose. Rows were chosen to be rich in hits. Some 7.5% of all compounds tested hit in one or more screens of this group. Calls follow the shape of the dose curve; as a rule, active = well fitted curve in the direction sought with a large enough effect; inconclusive = small, poorly fitted or top-dose-only effect, or another doubt; inactive = no such curve, though single readings can be large; an effect the other way counts as inactive or inconclusive. Potency is read from the fitted curve at half-maximal effect.

SMILES	SMN2 splice up	NPC1 promoter act	FLuc counter	Luc counter	Rab9 promoter act	ELG1 genotoxic
N=C1S/C(=C\c2ccco2)C(=O)N1c1nccs1	-36%	?	11µM*	-8%	?	?
Brc1ccc(-c2cc3c(N4CCN(c5ccccc5)CC4)nccn3n2)cc1	3%	/	-1%	/	/	/
O=C(NCCO)c1ccc(CSc2nc3ccccc3[nH]2)cc1	-5%	-1%	?	2%	21%	8%
Cc1ccc(-n2c(O)c(/C=N/Nc3ccc(S(=O)(=O)N4CCOCC4)cc3[N+](=O)[O-])c3ccccc3c2=O)c(C)c1	-99%	-7%	24µM*	?	-15%	-14%
COc1ccccc1NC(=O)Nc1ccc(F)c(F)c1	28%	12%	17µM*	-23%	18%	1%
CC(=O)c1ccc(NC(=O)c2nc(-c3ccc(Cl)cc3)n3c2CCCCC3)cc1	/	/	2%	/	/	/
NS(=O)(=O)c1ccc(Nc2nc(-c3ccc(F)cc3)cs2)cc1	-52%	-3%	4%	5%	-2%	-6%
CCC(=O)Nc1cccc(C(=O)/C=C/c2cccs2)c1	-64%	26%	12µM*	-3%	?	12%
O=C(O)c1ccc2c(c1)C(=O)N(CCc1c[nH]c3ccccc13)C2=O	/	2.5µM*	17µM*	/	3.2µM*	?
Cc1cc(C)cc(OCC(=O)Nc2cccc(-c3nc4ccccc4[nH]3)c2)c1	17%	/	11µM*	/	/	/
COCc1cc(C)nc2sc(C(=O)Nc3ccccc3F)c(N)c12	/	23%	19µM*	/	26%	15%
Cc1nc2cccnc2n1-c1cccc(C(=O)N2CCN(c3cccc(Cl)c3)CC2)c1	/	/	-1%	/	/	/
O=C(N/N=C/c1ccc(O)cc1)Nc1cccc2nsnc12	/	11%	12µM*	-2%	28%	1%
CC1CCN(C(=O)CSc2nc3ccccc3[nH]2)CC1	16µM*	2.5µM*	24µM*	0%	3.2µM*	?
CC(C)Cc1cc(C(=O)NCc2cccs2)no1	13µM*	?	15µM*	-4%	?	16µM*
Cc1ncc(CO)c2c1Oc1nc(-c3ccccc3Cl)nc(SCc3ccccc3F)c1C2	/	/	4%	/	/	/
Brc1ccc(-c2nc(-c3ccccn3)no2)o1	2.5µM*	0.56µM*	1.5µM*	13µM*	?	?
COc1ccccc1C(=O)NCc1ccc(-c2nc3ccccc3s2)cc1	-12%[1.84 µM]	28%	6µM*	4%	?	18%
COc1ccc(N=Nc2ccc(N)nc2N)cc1	/	1µM*	2.4µM*	/	2.5µM*	9.2µM*
Cc1cc(Cl)ccc1OCc1cn2cccnc2n1	13µM*	3.5µM*	12µM*	-4%	3.2µM*	?
COc1cccc2sc3cc(C#Cc4ccccn4)ccc3c(=O)c12	/	/	/	/	/	8%
COc1ccc2[nH]cc(CCNc3ncnc4ccc(-c5ccccc5C#N)cc34)c2c1	-10%	/	/	-1%	/	/
COc1ccc(NC(=O)c2csc3c2CCCCC3)c(OC)c1	9%	0%	?	3%	5%	-3%
CCOc1ccc(-n2c(=O)c3sc4ccccc4c3n(Cc3cccc(C)c3)c2=O)cc1	3%	/	-1%	/	/	/
COc1ccccc1C(=O)NCCC(=O)NC1CCC(C)CC1 (stereo not drawn)	/	?	13µM*	/	4µM*	?
SMILES	SMN2 splice up	NPC1 promoter act	FLuc counter	Luc counter	Rab9 promoter act	ELG1 genotoxic
CC(Oc1ccccc1F)C(=O)NCC1(N2CCOCC2)CCCCC1 (stereo not drawn)	/	/	-6%	/	/	/
CC1CCC(NC(=O)C2COc3ccccc3O2)CC1 (stereo not drawn)	/	18%	-5%	/	20%	15µM*
CC(C)Oc1ccc(OCCn2c(=S)[nH]c3c(N)ncnc32)cc1	-27%	-3%	27µM*	9%	-1%	?
COc1ccccc1CNC(=O)C1CCN(S(=O)(=O)c2c(C)noc2/C=C/c2cccs2)CC1	-12%	/	-7%	/	/	/
Cc1cc2ccccc2n1-c1ccc(C(=O)N2CCC(C(=O)NCc3ccc(Cl)cc3)CC2)s1	/	/	4%	/	/	/
CCOc1ccc2nc(SCC(=O)NC3CC3)sc2c1	/	?	5%	/	?	-8%
CCOc1ccc(CCn2c3c(c(=O)[nH]c2=O)C(NC(=O)c2ccccc2)(C(F)(F)F)C(=O)N3)cc1OCC (stereo not drawn)	0%	/	-7%	/	/	/
COc1ccc(N/C=C2\CCOC2=O)cc1	-6%	5%	2%	0%	10%	12%
Cc1cnc(C(=O)OCC(=O)Nc2ccc(OCc3ccccc3)cc2)cn1	/	2.8µM*	?	/	2.5µM*	?
O=[N+]([O-])c1ccccc1S(=O)(=O)Nc1cccc(-c2ccc(N3CCOCC3)nn2)c1	/	25%	2.7µM*	/	?	?
CCN(C(=O)CSc1nc2ccccc2n1CC(=O)Nc1ccccc1C)c1ccccc1	/	/	3%	/	/	/
Fc1cccc(Cl)c1CSc1nnc(-c2ccncc2)o1	/	?	15µM*	/	4.5µM*	?
COc1ccccc1NS(=O)(=O)c1cccc(C(=O)N/N=C(\C)c2cccnc2)c1	/	-1%	2%	/	2%	1%
CCOC(=O)/C(=N/Nc1ccccc1)c1csc(Nc2ccccc2)n1	7%	-2%	?	-3%	-4%	3%
O=C(CSc1nnc(NCc2ccccc2)s1)NC1CCS(=O)(=O)C1 (stereo not drawn)	/	0%	17µM*	/	-13%	0%
Cn1cnc2cc(NCc3cccs3)ccc21	28%	19%	-3%	2%	4%	?
Cc1cccn2cc(-c3c[nH]c4ccccc34)nc12	13µM*	?	19µM*	2%	?	?
O=C(Cc1ccc(Cl)cc1)Nc1ncc([N+](=O)[O-])s1	-57%	4%	15µM*	0%	1.4µM*	-2%
Nc1ccc2oc(C3CCCCC3)nc2c1	11µM*	?	24µM*	-3%	?	?
CCOC(=O)c1cnc2c(Cl)cc(Cl)cc2c1Nc1cc(C(=O)O)ccc1C	-7%	/	12µM*	/	/	/
COc1ccc(Br)cc1[C@H]1[C@@H]2C=CCC[C@@]2(C)C(=O)N1Cc1ccccc1	/	0%	1%	/	-13%	-12%
COc1ccc(/C=N/NC(=O)c2ccc3nc[nH]c3c2)cc1OC	/	0%	?	/	-4%	-5%
CCn1cc2nc(SCc3ccccc3F)n(Cc3ccc(C)cc3)c(=O)c2n1	/	/	-11%	/	/	/
COc1ccc(C(=O)Nc2cc(C)c(O)c(-c3nc4ccccc4s3)c2)cc1OC	5%	/	0.67µM*	/	/	/
Cc1cccc(C(=O)NCC(=O)OCC(=O)c2cc(C)n(CC3CCCO3)c2C)c1 (stereo not drawn)	8%	15%	21µM*	-6%	22%	?
CCOC(=O)c1ccc(NC(=O)c2nn(CC)cc2Br)cc1	?	?	11µM*	-15%	?	?
